Data: PubChem BioAssay

Each molecule was assayed on Wnt5a (protein binding on small-molecule microarray) (assay: Wnt5a binders on small-molecule microarray, primary screen, biophysical, 635/667 nm fluorescence (AID 1142;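 also: fluorescence read at 667 nm with signal to noise per printed feature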)). Conditions: 635 nm fluorescence, higher = more signal.

Question: How did the composite z-score turn out when `O=C1C2C=CC(C(O)C3CCCCC3)N(Nc3ccc([N+](=O)[O-])cc3)C2C(=O)N1c1ccccc1` (stereo not given) was run?
Answer: -0.457

Question: How did the composite z-score turn out when `C=CCNC(=O)[C@H]1[C@@H]2C(=O)O[C@@H](c3ccccc3)[C@@H](c3ccccc3)N2[C@@H](c2ccc(OCCO)cc2)[C@]12C(=O)N(C(=O)OCCOC)c1ccccc12` was run?
Answer: 0.25

Question: With `O=C1C2C=CC(C(O)c3c(F)cccc3Cl)N(Nc3ccccc3)C2C(=O)N1c1ccccc1` (stereo not given) as the molecule, how does the composite z-score read?
Answer: 0.422

Question: `CC(C)c1ccc(NN2C(C(O)c3cc(C(F)(F)F)cc(C(F)(F)F)c3)C=CC3C(=O)N(c4ccccc4)C(=O)C32)cc1` (stereo not given) was tested. Which composite z-score did it give?
Answer: -0.0702

Question: Which composite z-score does the source give for `[N-]=[N+]=NCc1ccccc1C[C@]1(C(=O)O)N=C(c2ccc(OCCCO)cc2)O[C@H]1c1ccccc1N=[N+]=[N-]` here?
Answer: 0.92

Question: `O=C1O[C@H](c2ccccc2)[C@H](c2ccccc2)N2[C@H]1[C@@H](C(=O)NC[C@H](O)c1ccccc1)[C@]1(C(=O)Nc3ccccc31)[C@H]2c1ccc(OCCO)cc1` was tested. Which composite z-score did it give?
Answer: 0.187

Question: How did the composite z-score turn out when `COC(=O)[C@@]1(Cc2ccc(F)cc2)[C@H]2c3cc(C(=O)N4CCCC4)n(Cc4ccc(C)o4)c3C[C@H]2CN1C(=O)c1ccccc1` was run?
Answer: 0.709

Question: `COc1ccc([Si](C)(C)[C@H]2[C@H](CCn3cc([C@H](O)c4ccccc4)nn3)O[C@@]3(C(=O)N(Cc4cccc(N5CCOC5=O)c4)c4ccccc43)[C@@H]2C)cc1` was tested. Which composite z-score did it give?
Answer: 0.488

Question: `COc1ccc(CCNC(=O)[C@@]2(C)c3ccccc3C(=O)N(Cc3cc(F)cc(C(F)(F)F)c3)[C@H]2c2ccc(CO)cc2)cc1` was tested. Which composite z-score did it give?
Answer: 0.126

Question: `O=C1O[C@@H](c2ccccc2)[C@@H](c2ccccc2)N2[C@@H](c3ccc(OCCO)cc3)[C@]3(C(=O)Nc4ccccc43)[C@@H](C(=O)NC[C@H](O)c3ccccc3)[C@H]12` was tested. Which composite z-score did it give?
Answer: 0.0635

Question: With `C=C(/C(=C/C[C@@H](OC(C)=O)c1ccc(OCCO)cc1)c1cnc2ccccc2c1)C(C)C` as the molecule, how does the composite z-score read?
Answer: 0.0701

Question: Which composite z-score does the source give for `O=C1OCC=C[C@H]2OC34C=CCN(CCN5CCOCC5)C(=O)[C@H]3N(CCCO)C(=O)[C@@H]4[C@@H]12` (stereo not given in full) here?
Answer: -0.418

Question: Which composite z-score does the source give for `C=CC[C@]1(C(=O)NCCCOC)N=C(c2ccc(OCCCO)cc2)O[C@H]1c1ccccc1N=[N+]=[N-]` here?
Answer: 0.485

Question: `COCC(=C=CC[C@H](O)c1ccccc1OCCO)C[C@H](O)c1cc(Cl)cc(Cl)c1O` was tested. Which composite z-score did it give?
Answer: 0.626

Question: With `COC(=O)c1c(CC[C@@H](CO)NC(=O)N2CCC[C@H]2Cn2cc(-c3ccccn3)nn2)oc(C(C)=O)c1C(=O)OC` as the molecule, how does the composite z-score read?
Answer: -0.249

Question: With `C=CCN(Cc1ccccc1)C(=O)C(c1cccs1)N(CCOCCO)C(=O)/C=C\C(=O)O` (stereo not given) as the molecule, how does the composite z-score read?
Answer: -1.17

Question: With `CCN(CC)c1ccc(N2CC=CC34O[C@@H]5/C=C\CCCOC(=O)C5[C@H]3C(=O)N(CCO)[C@@H]4C2=O)cc1` (stereo not given in full) as the molecule, how does the composite z-score read?
Answer: -0.6

Question: `C=CC[C@@]1(C(N)=O)N=C(c2ccc(OCCCO)cc2)O[C@@H]1c1ccccc1CN=[N+]=[N-]` was tested. Which composite z-score did it give?
Answer: 0.186

Question: With `O=C1c2ccccc2[C@](Cc2ccccc2I)(C(=O)NC2CC2)[C@H](c2ccc(CO)cc2)N1C1CCCCC1` as the molecule, how does the composite z-score read?
Answer: 0.557

Question: How did the composite z-score turn out when `O=C(NCc1ccccc1)[C@@]1(CCS(=O)(=O)c2ccccc2)N=C(c2ccc(OCCCO)cc2)O[C@H]1c1ccccc1` was run?
Answer: 0.794

Question: For `CCCCCN1CC=CC23O[C@@H]4/C=C\CCCOC(=O)C4[C@H]2C(=O)N(CCCO)[C@@H]3C1=O` (stereo not given in full), which composite z-score is on record?
Answer: 0.132

Question: How did the composite z-score turn out when `C=CCNC(=O)[C@@H]1[C@H]2C(=O)O[C@H](c3ccccc3)[C@H](c3ccccc3)N2[C@H](c2ccccc2OCCO)[C@@]12C(=O)N(C(=O)OCCOC)c1ccc(C#CCNC(N)=O)cc12` was run?
Answer: 0.0308

Question: How did the composite z-score turn out when `COCCOC(=O)N1C(=O)[C@@]2(c3cc(C#CCCO)ccc31)[C@H](C(=O)N1CCN(c3ncccn3)CC1)[C@H]1C(=O)O[C@H](c3ccccc3)[C@H](c3ccccc3)N1[C@@H]2c1ccccc1OCCO` was run?
Answer: 0.0536

Question: Which composite z-score does the source give for `COc1ccc(CCN2C(=O)[C@@]3(c4ccc([N+](=O)[O-])cc4)CC(=O)N(C4CCCCC4)[C@@H]3c3ccc(CO)cc32)cc1` here?
Answer: -0.0463

Question: `CCOC(=O)C[C@H]1[C@H](OC(=O)c2ccc(C(=O)c3ccccc3)cc2)[C@@H](NC(=O)c2ccc(-c3ccccc3)cc2)c2cc(OCCCO)ccc2N1C(=O)c1ccccc1` was tested. Which composite z-score did it give?
Answer: 0.0074

Question: `COC(=O)C(CC#Cc1ccc2c(c1)[C@]1(C(=O)N2)[C@H](c2ccc(O)cc2)N2[C@H](c3ccccc3)[C@H](c3ccccc3)OC(=O)[C@H]2[C@@H]1C(=O)Nc1nc2ccccc2s1)C(=O)OC` was tested. Which composite z-score did it give?
Answer: 0.695

Question: Which composite z-score does the source give for `O=C1[C@H]2C=C(Br)[C@H](C[C@@H]2OCCCCO)[C@@]12CO2` here?
Answer: -0.0251

Question: With `Cc1ccc(C(C)CC(O)C2C=CC3C(=O)N(c4ccccc4)C(=O)C3N2Nc2ccc([N+](=O)[O-])cc2)o1` (stereo not given) as the molecule, how does the composite z-score read?
Answer: 0.354

Question: With `COCCOC(=O)N1C(=O)[C@@]2(c3cc(C#CCCO)ccc31)[C@H](C(=O)Nc1nc3ccccc3s1)[C@H]1C(=O)O[C@H](c3ccccc3)[C@H](c3ccccc3)N1[C@@H]2c1ccc(OCCO)cc1` as the molecule, how does the composite z-score read?
Answer: 0.281

Question: Which composite z-score does the source give for `CCCCC(O)C1C=CC2C(=O)N(c3ccccc3)C(=O)C2N1Nc1ccccc1F` (stereo not given) here?
Answer: 0.182

Question: `[N-]=[N+]=Nc1ccccc1C[C@]1(C(=O)NCC(O)CO)N=C(c2ccc(OCCCO)cc2)O[C@H]1c1ccccc1N=[N+]=[N-]` (stereo not given in full) was tested. Which composite z-score did it give?
Answer: 0.246

Question: How did the composite z-score turn out when `C=C(CCCC)/C(=C/C[C@@H](OC(C)=O)c1ccccc1OCCO)c1cnc2ccccc2c1` was run?
Answer: 0.0953

Question: `OC([C@@H]1CC(c2ccccc2)=NO1)[C@H]1CC(c2ccccc2)=NO1` (stereo not given in full) was tested. Which composite z-score did it give?
Answer: 0.0286

Question: Which composite z-score does the source give for `[N-]=[N+]=NCc1ccccc1[C@H]1OC(c2ccc(OCCCO)cc2)=N[C@@]1(Cc1ccccc1)C(=O)NCc1ccccc1` here?
Answer: 0.348

Question: For `O=C(NCc1ccccc1)[C@@H]1c2ccccc2C(=O)N(CC23CC4CC(CC(C4)C2)C3)[C@H]1c1ccc(CO)cc1`, which composite z-score is on record?
Answer: 0.237
